tim23-1 inh: growth inhibitors of tim23-1 mutant yeast. 330,000 tested, 1.3% active. inhibition, % at 20 µM. S. cerevisiae tim23-1 growth, BacTiter-Glo luminescence, 24 h;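 active = growth inhibition of the mutant yeast at or above 50%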;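 note: temperature-sensitive mutant grown at 25 °C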
NALP3 yeast inh: inhibitors of NALP3 inflammasome in yeast. 330,000 tested, 0.39% active. inhibition, % at 10 µM. AID 2825. Yeast reconstituted NLRP3/ASC/caspase-1, beta-gal luminescence, 24 h;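 active = inhibition of 50% or more; inactive = inhibition below 50%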
TIM10 inh: TIM10 yeast growth inhibition; AID 463195; inhibition, % at 10 µM; 330,000 tested, 1.4% active; S. cerevisiae TIM10 strain growth, BacTiter-Glo luminescence, 24 h;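 active = inhibition of 40% or more at the single tested concentration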;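 note: wild-type TIM10 isogenic control strain grown at permissive 25 °C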
tim10-1 inh: tim10-1 yeast growth inhibition. 330,000 tested, 2.2% active. AID 463190. S. cerevisiae tim10-1 ts strain growth, BacTiter-Glo, 24 h. inhibition, % at 20 µM;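 active = inhibition of at least 40%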;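 note: mutant grown at 25 °C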
SKKanGAS inh: blocks kanamycin growth of S. pyogenes SKKanGAS strain; AID 1662; BacTiter-Glo, 6 h; 300,000 tested, 1.3% active; inhibition, % at 7.5 µM;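 active = mean replicate score, as percent of positive control median, at least 50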;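 note: strain carries kanamycin resistance gene driven by streptokinase promoter and grows in 40 µg/ml kanamycin; loss of luminescence reflects streptokinase promoter inhibition or plain growth inhibition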
PfHsp90 yeast 2: inhibits growth of yeast expressing Plasmodium falciparum Hsp90; S. cerevisiae expressing PfHsp90, BacTiter-Glo ATP, 48 h; yeast lacking PDR1 and PDR3 efflux regulators; inhibition, % at 9.4 µM; 310,000 tested, 0.32% active; AID 504621;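 active = every replicate shows inhibition above about 80%, whatever the replicate mean, limit read from the data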
tim10-1 confirm: tim10-1 yeast growth inhibition, confirmed | inhibition, % at 20 µM | AID 463213 | 7,400 tested, 56% active | S. cerevisiae tim10-1 ts strain growth, BacTiter-Glo, 24 h | shares compounds with tim10-1 inh;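 active = inhibition of yeast growth at or above a set limit in either of two repeat tests at 20 µM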;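 note: tim10-1 mutant grown at permissive 25 °C to find synthetic lethal compounds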
A number is an active result; n = inactive; x = no result given. The list is not random: actives were taken first. Their share in the collection is about 4.6%.

SMILES	tim23-1 inh	NALP3 yeast inh	TIM10 inh	tim10-1 inh	SKKanGAS inh	PfHsp90 yeast 2	tim10-1 confirm
CN(C)c1cccc(C(=O)Nc2cccc(F)c2)c1	n	n	n	n	n	n	x
CC(=O)c1sc(N/N=C2\CC3CC2C(C)C3(C)C)nc1C (stereo not drawn)	n	n	n	45.1	n	n	n
COc1cc(/C=C/C(=O)N2C(=O)c3cccc(N)c3C2=O)cc(OC)c1OC	n	n	n	43.2	n	n	n
CCOC(=O)C1=C(C)N=C2SC(C(=O)OC)=CC(=O)N2C1c1cccc(OC)c1 (stereo not drawn)	n	n	n	n	n	n	x
CSc1nc2c(c(-c3ccccc3)c1C#N)CCC2	n	n	n	48	n	n	32
Cc1cccc(N2CCN(C(=O)CCC(=O)N3Cc4ccccc4Oc4ncccc43)CC2)c1C	n	n	n	53.6	n	n	n
COc1cc(/C=N/Nc2ccc(C(F)(F)F)cn2)cc(OC)c1O	n	n	n	n	n	n	x
O=C(CN1C(=O)NC2(CCCCC2)C1=O)Oc1ccc2ccc(=O)oc2c1	n	n	n	n	x	n	x
CN(CC(=O)O/N=C(\N)c1ccc(Br)cc1)S(=O)(=O)c1ccccc1	n	n	n	50	n	n	43
O=C(CCc1nnc2ccc(NCc3ccccc3)nn12)NC1CCCC1	n	n	n	n	n	n	x
CC(=O)Nc1ccc(S(=O)(=O)NC2CC2)cc1	n	n	n	n	n	n	x
O=C(Nc1ccc(N2CCCCC2)cc1)c1ccccn1	n	n	n	41	n	n	31
CCc1ccc(/C=C2/C(=O)N(C)C(=S)N2CC(=O)OC)s1	n	n	n	43	n	n	44
COc1ccc(C(CNC(=O)C(CCSC)NC(=O)c2ccccc2OC)N2CCCCC2)cc1 (stereo not drawn)	n	n	n	n	n	n	x
C[n+]1cccc2c(Br)ccc([O-])c21	n	n	n	n	n	n	x
COc1ccc2[nH]c3c(c2c1)CCN1C(=O)C(CC(=O)NCc2cccc(C(F)(F)F)c2)C[C@H](C(=O)N(C(C)C)C(C)C)[C@@]31C (stereo partly drawn)	n	x	n	n	x	n	x
COc1ccccc1Cn1c(-c2ccco2)nc2nc3ccccc3nc21	n	n	n	n	n	n	x
CCCCn1c(N(CCOC(C)=O)C(C)=O)nc2ccccc21	n	n	n	n	n	x	x
COc1ccc2nc(N3CCC(C)CC3)c(C#N)cc2c1	n	n	n	46.0	n	n	n
CCOC(=O)c1cn(-c2c(C)n(C)n(-c3ccccc3)c2=O)c2c(F)c(F)c(F)cc2c1=O	n	n	n	n	n	x	x
CCCCNC(=S)NCc1ccc2[nH]c3c(c2c1)CCCC3	n	n	n	40	n	n	n
CCn1nc(C)cc1-c1nnc(SCC(=O)Nc2ccccc2)n1CCCOC	n	n	n	n	n	n	x
CS/C(N)=N/N=C/c1cc(C)ccc1O	n	n	n	n	n	n	x
Cc1ccn2cc(-c3cccc(S(=O)(=O)N4CCCCC4)c3)nc2c1	n	n	n	48.1	n	n	n
O=c1[nH]c(N/N=C\c2ccc3c(c2)OCO3)nc2ccccc12	n	n	n	40	n	n	n
SMILES	tim23-1 inh	NALP3 yeast inh	TIM10 inh	tim10-1 inh	SKKanGAS inh	PfHsp90 yeast 2	tim10-1 confirm
O=C(NC1CCCC1)c1cccc(Cl)c1	n	n	n	n	n	n	x
Cc1cccc(OCCC(=O)NNC(=O)c2ccoc2C)c1	n	n	n	n	x	n	x
Cc1cc(C)c(-c2c(O)c3cccc4c3n(c2=O)CCC4)c(C)c1	n	n	n	47.1	n	n	n
CCN(CC)S(=O)(=O)c1ccc(C(=O)NC2=C(C(=O)OC)SCC2)cc1	n	n	n	42	n	n	n
CCc1cc2c(NCc3ccccc3)nc(C)nc2s1	n	n	n	48	n	n	n
Cc1cc(C(=O)OC(C(=O)Nc2ccc(C)c(Cl)c2)c2ccccc2)c(C)o1 (stereo not drawn)	x	x	x	x	n	n	x
Cc1ccc(CC(NC(=O)C2CCCCC2)C(=O)O)cc1 (stereo not drawn)	n	x	n	n	x	n	x
CCN(CC(=O)Nc1ccc2c(c1)OCCO2)C(=O)C(C)Oc1ccc(Cl)cc1 (stereo not drawn)	n	n	n	n	n	x	x
O=C(NC(=S)Nc1ccccc1O)c1ccc(Cl)cc1Cl	n	n	n	42.7	n	n	n

Source: PubChem BioAssay
